High-throughput results: PubChem BioAssay, Broad Institute
PglD DTNB – C. jejuni PglD acetyltransferase inhibitors, primary screen, biochemical, DTNB colorimetric, single point; UDP-N-acetylbacillosamine N-acetyltransferase PglD (Campylobacter jejuni); purified PglD enzyme, DTNB colorimetric CoA detection; inhibition, % at 12.5 µM; 360,000 tested, 0.098% active; AID 602405, 2012; in the data active = inhibition above about 16%, passing the limit was not always enough; inconclusive = no clear call, values can overlap the other calls
CFTR F508del cor – F508del CFTR correction, initial screen, CFBE line, single point; CFBE cells, YFP halide quenching; stimulated with forskolin plus potentiator P3; % fluorescence drop versus neutral controls; activity (quench increase), % at 7.58 µM; 350,000 tested, 0.36% active; AID 720511, 2013;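 active = mean added fluorescence quench of at least 8% versus neutral control, with both replicates also reaching 8%; inconclusive = only one of the mean or replicate conditions met; inactive = mean below 8% and not both replicates reaching 8%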;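 note: cells transiently co-express mutant CFTR-F508del with the halide-sensitive YFP; corrector assay measuring rescue of mutant channel to the surface after 24 h compound exposure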
NSD2 HMT inh – NSD2 histone methyltransferase inhibitors, primary screen, biochemical, AlphaScreen, single concentration, set 2. Histone-lysine N-methyltransferase NSD2 (Homo sapiens), O96028. NSD2 peptide methylation, 120 min. inhibition, % at 12.5 µM. 310,000 tested, 0.54% active; in the data active = inhibition above about 50%
Target sequence (O96028 whole entry, looked up): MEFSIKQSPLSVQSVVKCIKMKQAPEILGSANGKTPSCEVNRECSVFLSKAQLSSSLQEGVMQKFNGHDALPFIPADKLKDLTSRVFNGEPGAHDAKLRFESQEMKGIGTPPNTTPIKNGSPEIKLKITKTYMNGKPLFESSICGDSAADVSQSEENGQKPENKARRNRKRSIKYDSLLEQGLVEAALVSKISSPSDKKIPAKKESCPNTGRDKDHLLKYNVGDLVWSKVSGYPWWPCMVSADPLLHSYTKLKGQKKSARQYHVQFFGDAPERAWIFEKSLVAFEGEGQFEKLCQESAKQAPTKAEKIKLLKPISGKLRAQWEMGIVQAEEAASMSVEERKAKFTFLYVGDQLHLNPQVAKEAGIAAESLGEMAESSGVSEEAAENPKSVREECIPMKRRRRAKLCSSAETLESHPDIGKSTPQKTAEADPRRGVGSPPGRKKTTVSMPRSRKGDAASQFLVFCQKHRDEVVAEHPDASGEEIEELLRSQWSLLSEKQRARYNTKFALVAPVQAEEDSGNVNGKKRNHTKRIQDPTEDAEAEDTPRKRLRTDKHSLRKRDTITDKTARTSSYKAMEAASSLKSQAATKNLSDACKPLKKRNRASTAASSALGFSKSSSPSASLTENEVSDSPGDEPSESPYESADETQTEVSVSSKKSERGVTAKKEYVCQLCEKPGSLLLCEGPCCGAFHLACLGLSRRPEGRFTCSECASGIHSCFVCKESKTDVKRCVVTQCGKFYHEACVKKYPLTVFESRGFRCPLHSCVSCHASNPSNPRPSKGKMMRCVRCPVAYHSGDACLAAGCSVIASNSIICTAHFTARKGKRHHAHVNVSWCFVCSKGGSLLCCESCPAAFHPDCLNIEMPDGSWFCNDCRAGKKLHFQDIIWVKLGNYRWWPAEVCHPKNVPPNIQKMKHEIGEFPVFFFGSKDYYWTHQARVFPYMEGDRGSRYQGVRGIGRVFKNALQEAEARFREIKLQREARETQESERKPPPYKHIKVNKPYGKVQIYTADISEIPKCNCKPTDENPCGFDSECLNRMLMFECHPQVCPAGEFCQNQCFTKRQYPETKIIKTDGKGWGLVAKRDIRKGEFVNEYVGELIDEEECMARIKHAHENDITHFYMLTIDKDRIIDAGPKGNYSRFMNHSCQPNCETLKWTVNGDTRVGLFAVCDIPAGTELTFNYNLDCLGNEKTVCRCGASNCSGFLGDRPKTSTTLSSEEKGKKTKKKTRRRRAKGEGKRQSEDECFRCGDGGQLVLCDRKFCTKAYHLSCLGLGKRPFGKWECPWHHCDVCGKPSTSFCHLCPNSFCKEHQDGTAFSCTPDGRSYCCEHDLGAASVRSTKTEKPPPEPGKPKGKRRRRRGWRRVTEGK
Casp6 inh – human caspase-6 inhibitors, primary screen, biochemical, VEID-R110 fluorescence, single point, set 2; P55212; purified caspase-6, Z-VEID-R110 cleavage fluorescence; inhibition, % at 12.5 µM; 350,000 tested, 0.53% active;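 active = mean inhibition across replicates at least about 35%, with every replicate also reaching that limit, limit read from the data; inconclusive = only one of the two criteria met; inactive = neither criterion met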;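 note: 0% = median of neutral control wells and 100% = no fluorescence left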
ALR inh – inhibitors of human ALR sulfhydryl oxidase, primary screen, biochemical, H2O2 detection, HRP-luminol luminescence, single point; FAD-linked sulfhydryl oxidase ALR (Homo sapiens), P55789; purified ALR, DTT oxidation; inhibition, % (concentration not given with the values); 290,000 tested, 3.8% active;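 active = mean replicate inhibition above about 79%, with every replicate also reaching it, limit read from the data; inconclusive = only one of the two criteria met; inactive = mean below limit and not every replicate reaching it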
HIV Env fusion – inhibitors of HIV-1 Env-driven cell-cell fusion, primary screen, HeLa-JRFL effector, CEM21 target cells, luciferase; inhibition, % at 12.3 µM; 360,000 tested, 1.1% active;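 active = mean replicate inhibition score of at least 50 and every replicate individually at or above 50; inconclusive = only one of the two criteria met; inactive = mean below 50 and not all replicates reaching 50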;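 note: 0% = plate neutral controls and 100% = maraviroc near 300 nM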
Starred values were filed as active, the others as inactive; ? = inconclusive; . = no result shown; ! = a repeat was not active; [ ] = another dose, or the depositor's remark. Shown are actives, neighbours in structure and some others; about 4.1% of the full set was active somewhere.

SMILES	PglD DTNB	CFTR F508del cor	NSD2 HMT inh	Casp6 inh	ALR inh	HIV Env fusion
COc1ccc(C2Nc3ccccc3NC3=C2C(=O)CC(C)(C)C3)c(OC)c1OC (configuration not stated)	-2	0	1	5	98*	3
Cc1ccc(SCC(=O)OCc2csc(CC(=O)Nc3ccccc3C)n2)cc1C	-3	2	23	-2	99*	.
O=C(NCC[C@@H]1CC[C@H](NS(=O)(=O)c2ccc(F)cc2)[C@H](CO)O1)c1ccccc1F	.	0	.	0	.	.
CCOC(=O)c1ccc(NC(=O)C2CCN(S(=O)(=O)c3c(C)nn(C)c3C)CC2)cc1	0	2	.	-3	98*	3
CCCN(C)C[C@H]1Oc2cc(C3=CCCC3)ccc2S(=O)(=O)N([C@@H](C)CO)C[C@@H]1C	.	-4	.	.	.	-10[16.7 µM]
COc1ccc2[nH]c(=O)c3c(c2c1)OC(C)(C)C=C3	4	.	-2	.	-6	136*
COC(=O)C[C@H]1C[C@@H]2c3cc(NC(=O)Nc4ccc(OC)cc4)ccc3O[C@@H]2[C@@H](CO)O1	-5	-1	.	.	.	7[16.7 µM]
C[C@H]1CCCCO[C@@H](CN(C)Cc2ccccc2)[C@@H](C)CN([C@@H](C)CO)C(=O)c2cc(NC(=O)Nc3ccc(F)cc3)ccc2O1	0	-2	.	13	.	70*[16.7 µM]
CC[C@@]1(O)C(=O)OCc2c1cc1n(c2=O)Cc2cc3c(N)cccc3nc2-1	3	1	.	-1	-19	68*
C[C@@H]1CN([C@@H](C)CO)C(=O)c2cccc(NC(=O)Nc3ccc4c(c3)OCO4)c2O[C@@H]1CN(C)S(=O)(=O)c1ccc(Cl)cc1	3	-2	.	0	.	.
CCN(CC)S(=O)(=O)c1ccc(Oc2ccccc2)c(N)c1	.	0	0	0	-4	3
CC1(C)Cc2c(cnn2-c2ccc(F)cc2)C(NC(=O)c2cnccn2)C1 (configuration not stated)	-1	-4	-7	-1	.	16
Cc1noc(C)c1NC(=O)N(C)C[C@H]1Oc2ccc(NS(=O)(=O)c3cccs3)cc2CC(=O)N([C@H](C)CO)C[C@@H]1C	2	1	.	.	.	-9[16.7 µM]
COc1ccc(N2C(=O)N3[C@H](c4ccc(Cl)cc4)[C@@H]4C(=O)N(C5CCCCC5)C(=O)[C@@H]4[C@]3(C)C2=O)cc1	2	-2	.	1	.	85*
O=C(Nc1ccc(Cl)cc1)N[C@H]1CC[C@H](CCn2cc(C3(O)CCCC3)nn2)O[C@@H]1CO	3	-1	.	-1	.	35[16.7 µM]
Cc1nc2ccc(NC(=O)c3cc(S(=O)(=O)N(C)c4ccccc4)ccc3Cl)cc2s1	.	.	-3	.	-49	87*
Cc1nc2sc3c(c2c(=O)n1N)CCC3	.	-2	3	-1	5	-9
O=[N+]([O-])c1ccc(-c2c[nH]c(=S)[nH]2)cc1	4	-3	3	3	98*	-15
O=C(NC1CCCCC1)[C@H]1[C@H](CO)[C@H]2Cn3c(cccc3=O)[C@@H]1N2CC1CCCC1	.	-3	.	0	.	.
O=C/C=C/c1ccc(/C=C/c2ccccc2)cc1	.	-3	.	1	.	-99[16.7 µM]
C[C@@H]1CNC(=O)c2c(C(=O)N3CCN(c4ccccc4)CC3)ncn21	.	-5	.	2	.	89*
COc1ccccc1C(NC(C)=O)c1c(O)ccc2ccc(O)cc12 (configuration not stated)	7	-3	10	3	95*	6
COc1ccc(O)c(/C=C(\C#N)C(=O)Nc2cccnc2)c1	.	.	0	6	98*	-41
C=CCn1c(SCc2c(C)noc2C)nc2cc(C(=O)O)ccc2c1=O	3	.	3	.	38	-62
CCS(=O)(=O)N1CC2(CN(Cc3ccc(OC)cc3)[C@@H](CO)c3c2c2ccc(OC)cc2n3C)C1	.	-1	.	1	.	0[16.7 µM]
SMILES	PglD DTNB	CFTR F508del cor	NSD2 HMT inh	Casp6 inh	ALR inh	HIV Env fusion
NC(=O)c1c(NC(=O)c2ccc([N+](=O)[O-])o2)sc2c1CCCC2	-2	-3	-2	0	-9	0
OC(CN(c1ccccc1)c1ccccc1)Cn1cnc2ccccc21 (configuration not stated)	0	.	3	.	99*	.
CCOC(=O)c1c(NC(=O)CSC(=S)N2CCOCC2)sc(C)c1C	0	.	-1	3	98*	1
CCNc1ncnc2c1cnn2C1CCCO1 (configuration not stated)	-3	-3	-5	-4	.	74*
COc1ccc(S(=O)(=O)N(C)C[C@H]2OCCCC[C@H](C)Oc3ccc(NS(C)(=O)=O)cc3C(=O)N([C@@H](C)CO)C[C@@H]2C)cc1	1	-2	.	-1	.	18[16.7 µM]
CCOC(=O)C1=C(C)NC(C)=C(C(=O)OCC)C1C(=O)OCC(=O)N1CCCCC1C (configuration not stated)	-3	2	-2	0	0	.
OCCNc1nc(Nc2cccc(O)c2)nc2ccccc12	.	-4	3	-4	95*	11
CO[C@H]1CC[C@H]2CCN(C)C(=O)[C@H](C)[C@H](OC)CN(C)C(=O)c3cccc(C#N)c3OC[C@@H]1O2	2	4	.	1	.	-6[16.7 µM]
Cc1cc(C)cc(C(=O)OCC(=O)NCc2ccco2)c1	1	.	-1	51*	0	-6
CCOc1cc(/C=N\Nc2nc(-c3ccc(C)cc3)c(NC(C)=O)s2)ccc1O	.	0	-2	0	6	-4
Cc1cc(C(=O)Nc2ccc(S(=O)(=O)Nc3onc(C)c3C)cc2)c(C)o1	0	.	.	.	84*	-76
CC(=O)Nc1ccc(NC(=O)c2ccc(-c3ccc([N+](=O)[O-])cc3)o2)cc1	-4	1	-2	1	-31	18
CCc1ccc(NC(=O)CSC2=C(C#N)C(c3ccco3)C3=C(CCCC3=O)N2)cc1 (configuration not stated)	-1	.	1	.	-11	.
Cc1cc(Cl)ccc1OCC(=O)NNC(=O)C1CSC2(C)CCC(=O)N12 (configuration not stated)	-2	-1	2	0	-1	71*
C[C@H]1CN([C@@H](C)CO)C(=O)Cc2cc(NS(=O)(=O)c3cccs3)ccc2O[C@@H]1CN(C)Cc1ccc(C(F)(F)F)cc1	1	1	.	2	.	5[16.7 µM]
Nc1ccc(S(=O)(=O)Nc2cnc3ccccc3n2)cc1	1	11*!	.	9	-12	9
NC(=O)C1CCCCc2c1[nH]c1ccc(Cl)cc21 (configuration not stated)	4	-2	2	1	98*	23
C[C@H](O)C#Cc1ccc2c(c1)O[C@@H](CN(C)C(=O)Cc1ccccn1)[C@H](C)CN([C@@H](C)CO)S2(=O)=O	7	-3	.	2	.	-1[16.7 µM]
COc1cc(-c2noc(C)c2C#Cc2ccccn2)cc(OC)c1OC	1	10*	.	1	0	-94
Cc1ccc(CNCC(=O)Nc2ccc(N3CCOCC3)cc2)cc1	-15	-1	0	2	99*	9
